From ChEMBL document CHEMBL1961873, “Compounds: GSK PKIS; Assays: Nanosyn kinase panel” (2012)

Columns and labels:
[1] = target: Ribosomal protein S6 kinase alpha-6 (Homo sapiens) (UniProt Q9UK32); details: at 1 µM;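 also: each value is a mean inhibition of RSK4 from a GSK PKIS panel screen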
[2] = target: T1, Serine/threonine-protein kinase Sgk1 (Homo sapiens) (UniProt O00141); details: at 0.1 µM
T1 sequence (whole entry): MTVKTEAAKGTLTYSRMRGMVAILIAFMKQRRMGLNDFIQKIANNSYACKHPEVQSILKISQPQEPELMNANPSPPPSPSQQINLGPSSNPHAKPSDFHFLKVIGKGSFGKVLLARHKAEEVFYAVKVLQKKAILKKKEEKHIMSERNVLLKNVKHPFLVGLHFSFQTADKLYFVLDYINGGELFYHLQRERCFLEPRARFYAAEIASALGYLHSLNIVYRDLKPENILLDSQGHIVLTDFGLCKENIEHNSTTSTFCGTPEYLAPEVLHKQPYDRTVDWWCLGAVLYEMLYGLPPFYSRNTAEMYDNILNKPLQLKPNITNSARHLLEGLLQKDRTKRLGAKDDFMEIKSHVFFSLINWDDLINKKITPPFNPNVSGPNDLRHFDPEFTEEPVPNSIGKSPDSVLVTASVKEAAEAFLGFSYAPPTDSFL

[3] = target: T1, Serine/threonine-protein kinase Sgk1 (Homo sapiens); details: at 1 µM
[4] = target: T2, Serine/threonine-protein kinase Sgk2 (Homo sapiens) (UniProt Q9HBY8); details: at 0.1 µM
T2 sequence (whole entry): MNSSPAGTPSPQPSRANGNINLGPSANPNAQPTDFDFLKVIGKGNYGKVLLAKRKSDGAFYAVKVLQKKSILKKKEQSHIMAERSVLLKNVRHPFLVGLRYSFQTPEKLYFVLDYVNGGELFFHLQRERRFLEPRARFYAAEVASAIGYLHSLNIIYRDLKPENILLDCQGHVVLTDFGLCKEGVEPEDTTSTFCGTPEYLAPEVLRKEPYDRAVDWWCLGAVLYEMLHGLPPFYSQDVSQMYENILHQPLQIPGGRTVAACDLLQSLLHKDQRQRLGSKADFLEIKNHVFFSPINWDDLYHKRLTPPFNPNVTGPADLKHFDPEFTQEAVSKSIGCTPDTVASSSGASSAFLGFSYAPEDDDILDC

[5] = target: T2, Serine/threonine-protein kinase Sgk2 (Homo sapiens); details: at 1 µM
[6] = target: T3, Serine/threonine-protein kinase Sgk3 (Homo sapiens) (UniProt Q96BR1); details: at 0.1 µM
T3 sequence (whole entry): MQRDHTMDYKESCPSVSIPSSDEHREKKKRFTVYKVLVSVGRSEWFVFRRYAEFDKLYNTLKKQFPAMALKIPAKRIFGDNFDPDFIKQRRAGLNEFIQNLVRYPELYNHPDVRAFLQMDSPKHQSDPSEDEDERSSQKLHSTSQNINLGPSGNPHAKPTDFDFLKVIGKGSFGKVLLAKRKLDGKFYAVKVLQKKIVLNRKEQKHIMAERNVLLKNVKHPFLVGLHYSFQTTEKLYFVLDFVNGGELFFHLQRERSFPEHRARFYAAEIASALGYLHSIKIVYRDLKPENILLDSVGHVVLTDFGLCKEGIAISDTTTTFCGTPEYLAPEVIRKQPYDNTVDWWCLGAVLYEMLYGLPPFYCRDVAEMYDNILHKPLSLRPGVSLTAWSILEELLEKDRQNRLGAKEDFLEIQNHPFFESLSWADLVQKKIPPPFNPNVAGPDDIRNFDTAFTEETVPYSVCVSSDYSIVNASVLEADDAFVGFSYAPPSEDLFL

[7] = target: T3, Serine/threonine-protein kinase Sgk3 (Homo sapiens); details: at 1 µM
[8] = target: 5'-AMP-activated protein kinase catalytic subunit alpha-1 (Homo sapiens) (UniProt Q13131); details: at 0.1 µM
[9] = target: 5'-AMP-activated protein kinase catalytic subunit alpha-1 (Homo sapiens) (UniProt Q13131); details: at 1 µM
[10] = target: 5'-AMP-activated protein kinase catalytic subunit alpha-2 (Homo sapiens) (UniProt P54646); details: at 0.1 µM;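 also: mean inhibition measured on the AMPK complex of alpha2, beta1 and gamma1 subunits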
Sequence of 5'-AMP-activated protein kinase catalytic subunit alpha-2 (Homo sapiens) (P54646 whole entry, looked up): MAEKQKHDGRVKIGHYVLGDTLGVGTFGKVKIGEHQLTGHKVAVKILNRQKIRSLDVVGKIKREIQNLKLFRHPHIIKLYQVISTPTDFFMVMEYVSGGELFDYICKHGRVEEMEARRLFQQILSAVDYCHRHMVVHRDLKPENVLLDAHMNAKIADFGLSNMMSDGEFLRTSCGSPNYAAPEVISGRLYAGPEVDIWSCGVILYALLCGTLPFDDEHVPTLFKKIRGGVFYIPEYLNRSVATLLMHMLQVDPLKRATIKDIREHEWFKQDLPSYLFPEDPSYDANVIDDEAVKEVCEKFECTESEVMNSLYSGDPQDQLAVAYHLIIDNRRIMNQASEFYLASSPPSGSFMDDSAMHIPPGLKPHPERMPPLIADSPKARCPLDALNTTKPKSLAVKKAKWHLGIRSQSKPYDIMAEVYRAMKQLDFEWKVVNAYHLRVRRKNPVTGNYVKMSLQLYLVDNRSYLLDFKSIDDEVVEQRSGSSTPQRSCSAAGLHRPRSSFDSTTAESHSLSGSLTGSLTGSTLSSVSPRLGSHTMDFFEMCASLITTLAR

Sequence of 5'-AMP-activated protein kinase catalytic subunit alpha-1 (Homo sapiens) (Q13131 whole entry, looked up): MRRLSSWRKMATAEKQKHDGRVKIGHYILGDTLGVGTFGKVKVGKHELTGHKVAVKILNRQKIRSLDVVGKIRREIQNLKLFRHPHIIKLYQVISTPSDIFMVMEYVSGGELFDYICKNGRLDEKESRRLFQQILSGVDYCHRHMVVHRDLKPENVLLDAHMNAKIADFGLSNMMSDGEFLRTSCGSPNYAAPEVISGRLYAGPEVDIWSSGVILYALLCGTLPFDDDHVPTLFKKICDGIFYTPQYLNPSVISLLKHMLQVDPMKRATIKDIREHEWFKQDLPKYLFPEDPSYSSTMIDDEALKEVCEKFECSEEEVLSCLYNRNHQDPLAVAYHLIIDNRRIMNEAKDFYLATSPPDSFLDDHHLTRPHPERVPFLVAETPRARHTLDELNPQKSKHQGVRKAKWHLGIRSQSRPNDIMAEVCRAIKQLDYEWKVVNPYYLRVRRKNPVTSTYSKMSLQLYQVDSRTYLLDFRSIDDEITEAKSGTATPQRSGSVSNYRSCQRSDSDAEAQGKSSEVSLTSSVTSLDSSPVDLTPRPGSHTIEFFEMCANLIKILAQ
Sequence of Ribosomal protein S6 kinase alpha-6 (Homo sapiens) (Q9UK32 whole entry): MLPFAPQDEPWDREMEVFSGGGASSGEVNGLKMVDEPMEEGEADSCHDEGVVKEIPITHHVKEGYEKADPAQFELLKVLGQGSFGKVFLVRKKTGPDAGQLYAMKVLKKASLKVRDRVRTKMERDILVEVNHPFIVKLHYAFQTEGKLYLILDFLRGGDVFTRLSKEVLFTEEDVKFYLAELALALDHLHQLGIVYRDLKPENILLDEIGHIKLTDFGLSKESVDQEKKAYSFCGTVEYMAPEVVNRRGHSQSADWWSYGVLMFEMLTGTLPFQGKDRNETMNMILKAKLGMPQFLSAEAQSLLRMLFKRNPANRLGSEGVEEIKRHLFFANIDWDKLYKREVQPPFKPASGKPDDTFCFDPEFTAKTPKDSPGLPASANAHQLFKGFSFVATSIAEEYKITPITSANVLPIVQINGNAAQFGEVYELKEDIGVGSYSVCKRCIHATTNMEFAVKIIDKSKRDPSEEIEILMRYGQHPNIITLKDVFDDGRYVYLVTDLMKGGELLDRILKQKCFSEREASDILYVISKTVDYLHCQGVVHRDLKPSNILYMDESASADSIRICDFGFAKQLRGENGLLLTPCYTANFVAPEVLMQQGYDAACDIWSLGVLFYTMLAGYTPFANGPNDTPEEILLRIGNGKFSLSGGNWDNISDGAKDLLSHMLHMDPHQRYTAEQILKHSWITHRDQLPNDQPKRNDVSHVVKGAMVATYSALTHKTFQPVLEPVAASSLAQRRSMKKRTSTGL

Row | Structure (SMILES) | inhibition [1] [%] | inhibition [2] [%] | inhibition [3] [%] | inhibition [4] [%] | inhibition [5] [%] | inhibition [6] [%] | inhibition [7] [%] | inhibition [8] [%] | inhibition [9] [%] | inhibition [10] [%]
1 | Fc1ccc(-c2ncn(C3CCNCC3)c2-c2ccnc(Oc3ccccc3)n2)cc1 | -1.23 | 0.46 | 0.24 | 0.49 | 2.09 | 0.78 | 2.18 | 2.1 | 0.47 | 2.07
2 | NS(=O)(=O)c1ccc(-c2ccc3c(NC(=O)C4CC4)n[nH]c3c2)cc1 | 3.54 | 0.35 | 14.6 | -0.5 | 3.35 | -0.5 | -1.93 | 2.61 | 2.22 | -0.68
3 | CCn1c(-c2nonc2N)nc2c(C#CCN)ncc(OCCCN)c21 | 15.3 | 1.23 | 5.38 | -0.28 | 8.17 | 5.66 | 40.1 | 0.48 | 4.78 | 2.63
4 | COc1cccc(-n2ncc3c(N/N=C/c4ccncc4)ncnc32)c1 | 4.33 | 6.01 | 16.1 | 4.49 | 11.9 | 5.19 | 6.6 | 2.59 | 9.15 | 2.26
5 | COc1cc(C=NNc2ncnc3c2cnn3Cc2ccccc2)ccc1O | 2.26 | -3.31 | 3.11 | -3 | -2.21 | -2.5 | -0.29 | -1.23 | -0.19 | -2.17
6 | Nc1nonc1-c1nc2cnccc2n1C1CCCCC1 | 30.9 | 1.2 | 13.2 | 5.9 | 40.5 | 7.01 | 41.7 | 0.66 | 5.36 | -0.2
7 | Cc1cc(-c2ccco2)cc(C)c1/C=C/c1cncc(-c2nn[nH]n2)c1 | -0.53 | 2.78 | 0.73 | -0.62 | -1.7 | -0.03 | -0.92 | 0.43 | 1.33 | 0.25
8 | COc1cc2c(cc1Nc1nc(Nc3ccsc3C(N)=O)c3cc[nH]c3n1)N(C(=O)CN(C)C)CCC2 | 16.4 | 3.82 | 2.11 | 2.89 | 2.84 | -0.08 | -0.04 | 1.03 | -0.4 | 0.93
9 | NC(=O)c1sc(-n2cnc3cc(C(F)(F)F)ccc32)cc1OCc1ccccc1Br | 1.95 | 1.54 | 2.43 | 0.68 | -0.08 | -0.31 | 4.18 | 2.29 | 2.17 | 2.18
10 | NS(=O)(=O)c1ccc(N/C=C2\C(=O)Nc3ccc4ncsc4c32)cc1 | 59.9 | 9.85 | 47.5 | 4.72 | 18.4 | 3.8 | 10.2 | 21.1 | 59.9 | 14.4
11 | CCn1c(-c2nonc2N)nc2c(C#CC(C)(C)O)ncc(OC[C@@H]3CCCN3)c21 | 8.09 | 1.28 | 2.09 | 3.27 | 2.29 | 12.7 | 47.4 | 6 | 39.3 | 0.91
12 | COc1cccc(COc2cc(-n3cnc4ccccc43)sc2C(N)=O)c1 | 2.04 | 3.04 | 0.63 | -0.02 | -0.45 | -1.95 | -0.21 | 0.92 | 2.35 | -0.66
13 | CCn1c(-c2nonc2N)nc2c(C#CC(C)(C)O)nc(O[C@@H](CN)c3ccccc3)cc21 | 23.4 | 4 | 34.2 | 5.31 | 3.43 | 64.9 | 94.2 | 79.2 | 88.1 | 24.6
14 | CCn1c(-c2nonc2N)nc2c(C#CC(C)(C)O)ncc(OCC3CCNCC3)c21 | 7.82 | 5.12 | 10.5 | 2.67 | 8.07 | 21.6 | 67.4 | 13.8 | 51.9 | 3.32
